These results are taken from PubChem BioAssay AID720519 (National Center for Advancing Translational Sciences (NCATS), 2013).

Records with an inconclusive call do not appear. A number with no mark means an inactive call. Calls come from the whole dose curve; as a rule, active = well fitted activation curve with a large enough effect; inconclusive = small, poorly fitted or top-dose-only effect; inactive = flat fitted curve, though single readings scatter.

The experiment is described as follows: qHTS for Inhibitors of Cell Surface uPA Generation: Confirmatory Assay for Cherry-picked Compounds. Note: 0% is about no effect. The settings on record: cell surface uPA activity generation, qHTS confirmation; series mostly up to 115 µM; inhibition: at the top concentration. In outline:
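RAW 264.7 cells at 4000/well, incubated overnight, then treated with compounds. After 24 h at 37 C, viability was read by ATPlite luminescence. An increase in signal indicates blocked uPA-dependent LF entry.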
(In general: In qHTS, concentration-response curves come from the screen itself.)
As for `CCc1ccc(NCc2nc(-c3ccccc3)no2)cc1`, the “inhibition” value was -0.825%. Next, `COc1ccc(S(=O)(=O)N2CCOCC2)cc1NC(=O)CN1C(=O)NC2(CCCC2)C1=O`: -1.23%; `COc1ccccc1-c1ccc(SCC(=O)NCCc2ccccc2)nn1`: -1.94%. Next, `Cc1cccn2c(CNCC(C)Oc3cccnc3)c(C(=O)N3CCOCC3)nc12` (centres undefined): -1.92%. For the molecule `COc1ccc(NC(=O)c2cccnc2N2CCOCC2)cc1`, the “inhibition” value is 0.0181%. Take `Cc1nc(SCC(=O)NCCN2C(=O)CSC2=O)nc(C)c1C`: the “inhibition” value was -1.28%. The result for `CC(C)NCC1CCc2cc(CO)c([N+](=O)[O-])cc2N1` (centres undefined) reads 4.66%. With `Cc1cccc(C(=O)NC2CCN(CC(=O)N3CCOCC3)CC2)c1`, the “inhibition” value is -1.99%. With `C[C@H](CO)N1C[C@H](C)[C@@H](CN(C)C(=O)Nc2ccccc2)Oc2c(NS(=O)(=O)c3ccccc3)cccc2C1=O`, the “inhibition” value was 0.588%. The result for `CC(C)OC(=O)c1ccc(N2CCN(c3ccccc3F)CC2)nc1` reads -2.84%; that for `CC(=O)c1ccc2c(c1)c1ccccc1n2CC(C)C`, -0.0624%; that for `O=C(/C=C/c1cccc(F)c1)Nc1cc(S(=O)(=O)N2CCOCC2)ccc1Cl`, -2.51%.

As to `Cc1ccc(NC(=O)CCCn2c(=S)[nH]c3ccsc3c2=O)cc1C`, the “inhibition” value is 1.66%. The result for `COC(=O)CNC(=O)COC(=O)/C=C/c1ccccc1[N+](=O)[O-]` reads -2.86%. Take `COc1cccc(C(=O)Cn2c(NCCCO)nc3ccccc32)c1`: the “inhibition” value is -1.59%. Consider `COc1ccc2[nH]cc(S(=O)(=O)c3ccc(C(C)C)cc3)c(=O)c2c1`, for which the “inhibition” value is 0.422%.

As for `CCOc1ccccc1C(=O)NC1CCN(CC(=O)Nc2cc(OC)ccc2OC)CC1`, the “inhibition” value is -0.0474%. Consider `CS/C(=C\[N+](=O)[O-])Nc1ccccc1`, for which the “inhibition” value is -3.31%.

As to `Cc1cc(C)cc(NC(=O)C(OC(=O)c2ccc(O)cc2)c2ccccc2)c1` (centres undefined), the “inhibition” value is -2.37%.

As to `Cc1ccc(-c2cc(C(=O)NCC3CCCO3)no2)cc1` (centres undefined), the “inhibition” value is -3.36%. `CCCCn1c(C2CCCCC2)nc2cc3[nH]c(=O)c(C(C)C)nc3cc21`: the “inhibition” value is -3.43%. Next, `COc1ccccc1N1CCN(C2CC(=O)N(c3ccccc3)C2=O)CC1` (centres undefined): -2.5%; `Cc1ccc(N2C(=O)CC(N3CCN/C3=C3\CC/C(=C\c4ccccc4)C3=O)C2=O)cc1` (centres undefined): -1.31%.

`CC(C)c1ccc(C2/C(=C(\O)c3ccc4c(c3)OCCO4)C(=O)C(=O)N2CCN2CCOCC2)cc1` (centres undefined): the “inhibition” value was -0.762%.

As for `COc1ccc(-n2nnnc2SCC(=O)Nc2nnc(C)s2)cc1`, the “inhibition” value is -0.694%.

Turning to `CCOC(=O)C(CC)n1cnc2c(nnn2-c2ccccc2)c1=O` (centres undefined), the “inhibition” value is 0.0418%. Next, `COc1ccc(CN2CCN(Cc3ccc(C(F)(F)F)cc3)CC2)cc1`: -2.64%; `O=C(NCc1ccco1)/C(=C\c1cccs1)NC(=O)c1ccccc1`: -0.346%. In the case of `CCS(=O)c1scc(-c2ccc(Cl)cc2)c1C#N` (centres undefined), the “inhibition” value was -3.68%. The result for `CCOC(=O)C1(CCOc2ccccc2)CCN(Cc2ccc(O)c(OC)c2)CC1` reads -3.27%; that for `Nc1cc(=O)[nH]c(SCC(=O)Nc2cccc([N+](=O)[O-])c2)n1`, -1.96%. On to `Cc1cc(C)n(CCCNC(=O)c2ccc(C)o2)n1`, for which the “inhibition” value was -2.18%. Next, `Cc1cccc(CNc2ccc(C(CC(N)=O)NC(=O)c3cccc(Br)c3)cc2[N+](=O)[O-])c1` (centres undefined): -0.0467%. Regarding `Cc1ccc(S(=O)(=O)N2CCN(C(=O)c3n[nH]c(=O)c4ccccc34)CC2)cc1`, the “inhibition” value was -1.76%.

Turning to `CCn1c2ccccc2c2n[nH]c(=S)nc21`, the “inhibition” value was -1.42%.

`CC(C)(C)NC(=O)C(c1cccs1)N(C(=O)c1csnn1)c1ccccc1F` (centres undefined): the “inhibition” value was -1.14%. For `CCOc1ccc(NS(=O)(=O)c2ccc(C(=O)N3CCC3)cc2)cc1`, the “inhibition” value was -1.37%. As for `CCN(CC)CCCn1c2c(c(SCC(=O)Nc3cccc4ccccc34)nc1=O)CCC2`, the “inhibition” value was -3.24%.

With `O=C(O)c1cc(N=Nc2c(O)[nH]c3ccc([N+](=O)[O-])cc23)ccc1Cl`, the “inhibition” value was -0.969%.

For orientation: inhibition means the change of the read-out against control, counted positive when it falls.
